This is a sample that favours compounds with a hit; in the whole collection about 19% have one here.
TGFb SMAD3 inh: blocks TGF-b signaling | HepG2 CAGA-GFP TGF-b/SMAD3 reporter, GFP fluorescence, 18 h; TGF-beta stimulated, 500 pg/mL final | Potency, µM (doses to about 46.1 µM), inactives show top-dose activity, negative = inhibition, actives largely listed as inhibitors | 1.2% of 410,000 active | AID 588855; also: potency is read from the fitted curve at half-maximal effect; % is scaled to controls: 0 for no effect and ±100 for the full control effect; nearly all actives have a fitted effect of over 65% in size
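HEPG2 CAGA-GFP reporter cells (1000/well, DMEM with 1% FBS) received compounds, then recombinant TGF-beta at 500 pg/mL final for 18 hours at 37 degrees C. Per-cell GFP summed per well was normalised to unstimulated and stimulated DMSO controls before curve fitting.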
TDP1 cell noCPT: qHTS for Inhibitors of human tyrosyl-DNA phosphodiesterase 1 (TDP1): qHTS in cells in absence of CPT. DT40 Tdp1-/- hTDP1 cells, no CPT, ATP luminescence, 48 h. AID 686978, 2013. Potency, µM (highest dose often 46.2 µM), for the others: at the top dose activity change, negative = growth inhibition, hits mostly inhibitors. 15% of 420,000 active; also: potency is read from the fitted curve at half-maximal effect; % is scaled to controls: 0 for no effect and ±100 for the full control effect; nearly all actives have a fitted effect of over 55% in size
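DT40 Tdp1-/-;hTDP1 cells, no CPT (DMSO vehicle only), 400 cells/well; compounds pin-transferred; ≥48 hr, 37 °C; CellTiter-Glo 30 min RT dark, luminescence read.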
TDP1 cell CPT: growth inhibition of DT40 Tdp1-/-;hTDP1 cells with camptothecin (screen for TDP1 inhibitors). chicken DT40 Tdp1-/-;hTDP1 cells + 20 nM CPT, ATP luminescence, 48 h. Potency, µM (doses to about 46.2 µM), without a hit: at the highest dose activity change, negative = growth inhibition, actives largely listed as inhibitors. 12% of 420,000 active; also: potency is read from the fitted curve at half-maximal effect; % is scaled to controls: 0 for no effect and ±100 for the full control effect; nearly all actives have a fitted effect of over 55% in size
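Chicken DT40 Tdp1-/- cells stably complemented with human TDP1 were seeded at 400 cells/well in medium containing 20 nM camptothecin, exposed to pin-transferred compounds, and grown at 37 °C for at least 48 hr. Viability was read as ATP luminescence.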
S-ASM inh: blocks human secretory acid sphingomyelinase; 0.006% of 340,000 active; P17405; Potency, µM (series often up to 57.5 µM), for the others: top-dose activity change, negative = inhibition, usual class: inhibitors; placental ASM, HMU-PC fluorogenic substrate, 60 min; also: potency is read from the fitted curve at half-maximal effect
Target sequence (P17405 47-631 limits assumed): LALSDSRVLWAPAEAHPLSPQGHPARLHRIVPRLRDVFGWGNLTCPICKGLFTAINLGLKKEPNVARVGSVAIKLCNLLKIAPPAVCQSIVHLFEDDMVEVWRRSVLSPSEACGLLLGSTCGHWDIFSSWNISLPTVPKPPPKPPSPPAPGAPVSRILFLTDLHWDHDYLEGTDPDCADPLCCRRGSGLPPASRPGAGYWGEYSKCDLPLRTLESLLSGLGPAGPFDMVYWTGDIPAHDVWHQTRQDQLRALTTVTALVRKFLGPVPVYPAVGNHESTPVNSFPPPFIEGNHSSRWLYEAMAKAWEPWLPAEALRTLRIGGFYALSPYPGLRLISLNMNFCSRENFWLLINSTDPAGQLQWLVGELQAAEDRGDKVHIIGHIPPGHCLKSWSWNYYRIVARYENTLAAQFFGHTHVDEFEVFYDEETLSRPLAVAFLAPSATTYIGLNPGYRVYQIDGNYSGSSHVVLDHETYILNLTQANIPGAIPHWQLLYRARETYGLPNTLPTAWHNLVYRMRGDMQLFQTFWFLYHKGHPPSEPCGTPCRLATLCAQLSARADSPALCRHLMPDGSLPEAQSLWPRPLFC
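HMU-PC0 cleavage (9 uM final) by human placental ASM, 60 min at 37 °C following 10 min compound exposure at RT; stopped at pH 10, fluorescence Ex 386/Em 447 nm.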
IL-1B inflam inh: inhibitors of inflammasome signaling (IL-1 beta secretion); THP-1 LPS/ATP IL-1B secretion, AlphaLISA, 16 h; stronger effect = lower value; activity change, % at 57.5 µM; 4.7% of 360,000 active; AID 743279; in the data active = activity change below about -50%; inconclusive = mostly about -30% to -49%; also: % is scaled to controls: 0 for no effect and ±100 for the full control effect
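THP-1 cells pretreated 1 hr with compounds (up to 57.5 uM final), then stimulated with LPS (250 ng/mL final) plus ATP (1.25 mM final); secreted IL-1B measured by AlphaLISA after 16 hr, decreased signal indicating inhibition.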
HepG2 viability: counter-screen for TGF-b inhibitors: cytotoxicity in HepG2 cells. Potency, µM (series often up to 46.1 µM), without a hit: at the top dose activity change, negative = cytotoxicity, hits mostly cytotoxic. 0.76% of 410,000 active. HepG2 CAGA-GFP viability, ATP luminescence, 18 h; also: potency is read from the fitted curve at half-maximal effect
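HepG2 CAGA-GFP cells (1000/well, DMEM with 1% FBS) received compound, then TGF-beta at 500 pg/mL final, and were incubated 18 hours at 37 degrees C. Viability was read by CellTiter-Glo luminescence. Media-only wells were set as complete cell-killing and DMSO as no toxicity.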
Active calls of the source: *; u = inconclusive; x = no result shown; ! = a repeat was not active; [ ] = another dose, or the depositor's remark. Unless noted, calls follow the shape of the dose curve; as a rule, active = well fitted curve in the direction sought with a large enough effect; inconclusive = small, poorly fitted or top-dose-only effect, or another doubt; inactive = no such curve, though single readings can be large; an effect the other way counts as inactive or inconclusive.

SMILES | TGFb SMAD3 inh | TDP1 cell noCPT | TDP1 cell CPT | S-ASM inh | IL-1B inflam inh | HepG2 viability
CCCCCn1c(=O)c(C(=O)Nc2ccccc2Cl)c(O)c2ccccc21 | 19.5% | 5.17µM* | 5.17µM* | 0.0% | 37.3 | -2.9%
Cc1ccc(-n2c(C)nc3ccccc3c2=O)c(C)c1 | -24.0% | 16.4µM* | u | -1.6% | 6.6 | -1.4%
COC(/C(C)=C/C=C/C(C)=C/c1coc(C)n1)C(C)C1CC(O)C2(C)OC2C=CC(C)C2CC(CC(=O)O2)CC2OC2C(=O)O1 (stereo unspecified) | u | 0.0184µM* | 0.116µM* | 2.6% | 29.5 | 0.7%
CCOC(=O)CNC(=S)N1CC2C[C@@H](C1)Cn1c2cccc1=O | -0.3% | 17.6% | -11.3% | -0.1% | -6.0 | -3.0%
C=CCSC1=N/C(=C\c2cc(OC)c3c(c2)OCO3)C(=O)S1 | u | -3.3% | 17.9% | -1.6% | 15.4 | -6.9%
CC(C)CCn1c(=O)c(C(=O)NCc2ccc3c(c2)OCO3)c(O)c2ccccc21 | 2.8% | u | u | -3.5% | 78.8 | -26.6%
CCOC(=O)C(NC(=O)C(Cc1ccc(N(CCCl)CCCl)cc1)NC(C)=O)C(C)C (stereo unspecified) | -4.5% | 5.6% | 1.3% | 0.0% | 3.3 | 13.9%
COc1ccc(C(c2nnnn2-c2ccc(OC)cc2)N2CCC3(CC2)C(=O)NCN3c2ccccc2)cc1 (stereo unspecified) | u | u | u | x | u | -1.3%
O=C(CNC(=O)c1ccccc1)Nc1ccc(Br)cc1C(=O)c1ccccc1 | -16.8% | u | 1.9% | -9.4% | -52.2* | -33.7%
CCCCCCCCCCCCCCCCOC[C@H](COP(=O)([O-])OCC[N+](C)(C)C)OC(C)=O | x | -17.9%[4.12 µM] | -16.5%[4.12 µM] | x | x | x
ClC1=CCC2CN(CCN3CCCCC3)CC2C1 (stereo unspecified) | 7.8% | 2.9% | -4.2% | -5.2% | 11.0 | -16.3%
CC1N(C)c2cc(NC(=O)c3ccco3)c(P(=O)(Nc3ccc([N+](=O)[O-])cc3)N3CCOCC3)cc2C1(C)C (stereo unspecified) | u | 5.17µM* | 4.61µM* | -11.6% | -54.9* | -36.8%
Cc1ccc([C@H]2C[C@@H](n3cc(C4CC4)nn3)[C@H](O)CN2Cc2cccs2)cc1 | -3.3% | -20.5% | -29.0% | x | 2.9 | -24.0%
COc1cccc(Nc2nc(C(N)Cc3ccc(F)cc3)cs2)n1 (stereo unspecified) | u | 8.2µM* | 18.4µM* | x | -64.4* | -73.5%
CCN(CC)CCCC(C)N=C(c1ccccc1)c1c(O)n(C)c(=O)n(C)c1=O (stereo unspecified) | 0.0% | -11.0% | -21.2% | 2.5% | 11.3 | 15.0%
NC(Cc1ccccc1)c1csc(Nc2ccccn2)n1 (stereo unspecified) | u | u | u | x | -18.6 | -37.2%
O=C(Nc1ccc2ccccc2c1)c1nn(C23CC4CC(CC(C4)C2)C3)cc1Br | -2.6% | 20.6µM* | 18.4µM* | -2.9% | -6.2 | -5.8%
COc1cccc2c1C(=O)c1c(O)c3c(c(O)c1C2=O)C[C@@](O)(C(=O)CO)C[C@@H]3O[C@H]1C[C@H](N)[C@H](OC2CCCCO2)[C@H](C)O1 (stereo partly specified) | u | u | 0.282µM* | x | x | -14.5%
CC(NC(=O)Oc1cccc2ccccc12)c1ccccc1 (stereo unspecified) | 5.4% | 25.9µM* | u | 8.9% | 19.7 | -35.1%
CCOc1cc(/C=C2/C(=O)NC(=O)N(c3ccc(CC)cc3)C2=O)ccc1OC(=O)c1cccs1 | 0.5% | 29.1µM* | -6.6% | -2.7% | 3.0 | 13.2%
CC(=O)OC[C@]12C[C@H](OC(=O)CC(C)C)C(C)=C[C@H]1O[C@H]1[C@H](O)[C@@H](OC(C)=O)[C@@]2(C)[C@]12CO2 | x | 0.0092µM* | 0.0116µM* | x | x | x
CCN(CC)c1ccc(/C=C/[N+](=O)[O-])cc1 | u | 16.4µM* | u | u | -18.5 | -55.1%
Cc1cccc(Cc2cnc[nH]2)c1C | x | -2.5% | 6.6% | x | x | x
COC(=O)c1cn(CCOc2ccccc2)c2ccccc12 | 1.5% | u | u | -7.8% | -14.7 | -4.6%
COC(=O)[C@]12CCC(C)(C)C[C@H]1[C@H]1C(=O)C=C3[C@@]4(C)C=C(C#N)C(=O)C(C)(C)[C@@H]4CC[C@@]3(C)[C@]1(C)CC2 | x | 1.06µM* | 1.19µM* | x | x | x
SMILES | TGFb SMAD3 inh | TDP1 cell noCPT | TDP1 cell CPT | S-ASM inh | IL-1B inflam inh | HepG2 viability
O=C1NCN(c2ccccc2)C12CCN(CCCOc1ccc(F)cc1)CC2 | x | 23.1µM* | u | x | x | x
Cn1c(O)c(C(=Nc2ccc(F)cc2)c2ccccc2Cl)c(=O)n(C)c1=O | 15.2% | 7.31µM* | u | -9.5% | -24.5 | -4.8%
COc1cc(C)c(CN2CC=C(c3ccc(F)cc3)CC2)cc1C | 7.3% | u | -9.6% | 2.0% | 8.4 | -21.8%
C[C@@H]1CN([C@H](C)CO)C(=O)CCCn2nncc2CO[C@H]1CN(C)C(=O)Oc1ccc2ccccc2c1 | 4.4% | -12.5% | -1.0% | x | -4.8 | -3.8%
O=C(CCN1CCOCC1)NCC(=O)Nc1ccc(Br)cc1C(=O)c1ccccc1 | -5.3% | -27.2% | -6.1% | -1.7% | -18.5 | 1.7%
O=C(Oc1ccc2ccc(OC(=O)N3CCOCC3)cc2c1)N1CCOCC1 | 2.7% | -10.1% | -7.8% | 3.5% | 0.0 | 1.7%
Cn1cccc1/C=C1\C(=O)NC(=O)N(Cc2ccccc2Cl)C1=O | 3.7% | 4.61µM* | 5.8µM* | -1.9% | 26.9 | 0.3%
C[C@H](NC(=O)[C@@H](N)Cc1ccc(O)cc1)C(=O)N[C@@H](Cc1ccccc1)C(=O)NCC(=O)N[C@@H](Cc1ccc(O)cc1)C(=O)N1CCC[C@H]1C(=O)N[C@@H](CO)C(N)=O | x | 3.3%[4.12 µM] | 4.2%[4.12 µM] | x | x | x
CCCCCc1cc(O)c2c(c1)OC(C)(C)c1ccc(C)cc1-2 | x | 9.44µM* | 16.8µM* | x | x | x
CC1CC2CC(=O)C3CCCN4CCCC2[C@]34C1 (stereo partly specified) | x | -2.3% | 6.3% | x | x | x
Cc1ncoc1C(=O)NCC1=C(c2ccc(S(C)(=O)=O)cc2)C[C@@H]2CC[C@H]1N2Cc1ccco1 | 11.2% | 3.8% | 2.5% | x | -6.8 | -50.4%
CCCCn1c(=O)c(C(=O)Nc2ccccc2C)c(O)c2ccccc21 | 7.0% | 9.2µM* | 8.2µM* | 1.5% | 29.9 | 14.5%
NC(N)=Nc1ccc2[nH]c3c(c2c1)C[C@@]1(O)[C@H]2Cc4ccc(O)c5c4[C@@]1(CCN2CC1CC1)[C@H]3O5 | 14.1µM*! | 4.61µM* | 2.31µM* | 4.8% | u | -52.6%

Screening results deposited in PubChem by National Center for Advancing Translational Sciences (NCATS).
